# Reference: PubChem BioAssay (NCATS)
# Records with an inconclusive call do not appear. Where a call stands in place of a potency, no number is given. Unmarked numbers belong to inactive results. Activity calls are given as the source filed them. The call rests on the fitted dose curve; in most records, active means well fitted curve in the direction sought with a large enough effect; inconclusive means small, poorly fitted or top-dose-only effect, or another doubt; inactive means no such curve, though single readings can be large; an effect the other way counts as inactive or inconclusive.
# Key:
# [1] = qHTS for Inhibitors of the Aldehyde Dehydrogenase Family (ALDH1A2, ALDH1A3, ALDH2, ALDH3A1) (AID 2061307); further: nearly all actives have a fitted effect of over 50% in size; on potency: test system not described further here; potency means the concentration at half of the fitted maximal effect
# [2] = biological target: Aldehyde dehydrogenase, mitochondrial (Homo sapiens) (UniProt P05091); assay: qHTS for Inhibitors of the Aldehyde Dehydrogenase Family (ALDH2) Primary screen (AID 2061308); further: nearly all actives have a fitted effect of over 55% in size
# [3] = biological target: Retinaldehyde dehydrogenase 3 (Homo sapiens) (UniProt P47895); assay: qHTS for Inhibitors of the Aldehyde Dehydrogenase Family (ALDH1A3) Primary screen (AID 2061315)
# [4] = biological target: Aldehyde dehydrogenase 1A1 (Homo sapiens) (UniProt P00352); assay: qHTS for Inhibitors of the Aldehyde Dehydrogenase Family (ALDH1A1) Confirmatory screens (AID 2061316); further: nearly all actives have a fitted effect of over 65% in size; further: potency means the concentration at half of the fitted maximal effect
# [5] = BET inhibitor-based combinations targeting novel dependencies in MECOM-rearranged (r) AML: SET-2 cell line (AID 2202231); details: SET-2 AML cells viability, CellTiter-Glo luminescence, 48 h; viability: stronger effect = lower value, series mostly up to about 46 µM; further: nearly all actives have a fitted effect of over 35% in size
# In short: (§1)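 Each compound was tested at eleven concentrations on cells seeded at 500/well. After two days' incubation, ATP-based luminescence reported viability; responses relative to DMSO and blank wells yielded AUC and cell-line-centred Z-AUC.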
# [6] = BET inhibitor-based combinations targeting novel dependencies in MECOM-rearranged (r) AML: MV-4-11 cell line (AID 2202233); further: potency means the concentration at half of the fitted maximal effect; nearly all actives have a fitted effect of over 45% in size
# In short: (§2)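 First, 500 cells per well were seeded; next, drugs were pinned as 11-point doses; then plates sat 48 hr in the incubator; finally CellTiter-Glo was added and luminescence read, with AUC and Z-AUC computed.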
# [7] = BET inhibitor-based combinations targeting novel dependencies in MECOM-rearranged (r) AML: UCSD-AML1 cell line (AID 2202235); further: series mostly up to about 46 µM; nearly all actives have a fitted effect of over 40% in size
# In short: as §2
# [8] = BET inhibitor-based combinations targeting novel dependencies in MECOM-rearranged (r) AML: AML-191 cell line (AID 2202236; further: nearly all actives have a fitted effect of over 35% in size)
# In short: as §1
# [9] = BET inhibitor-based combinations targeting novel dependencies in MECOM-rearranged (r) AML: AML-194 cell line (AID 2202237; further: nearly all actives have a fitted effect of over 40% in size)
# In short: as §1
# [10] = biological target: Retinaldehyde dehydrogenase 3 (Homo sapiens) (UniProt P47895); assay: qHTS for Inhibitors of the Aldehyde Dehydrogenase Family (ALDH1A3) Confirmatory screens (AID 2061311); further: nearly all actives have a fitted effect of over 60% in size; further: potency means the concentration at half of the fitted maximal effect
# [11] = biological target: Retinal dehydrogenase 2 (Homo sapiens) (UniProt O94788); assay: qHTS for Inhibitors of the Aldehyde Dehydrogenase Family (ALDH1A2) Confirmation screens (AID 2061314); further: nearly all actives have a fitted effect of over 65% in size; further: potency means the concentration at half of the fitted maximal effect
structure (smiles),measurement,setting,value
COC(=O)c1ccc(O)c2ncc(-c3ccc(C(=O)N4CCNCC4)cc3)cc12,Potency,[1],inactive
same,Potency,[2],inactive
same,Potency,[3],inactive
same,Potency,[4],inactive
CNc1sc(-c2cccc3ccccc23)nc1C(=O)OC,Potency,[1],15.9 µM (active)
same,Potency,[2],inactive
same,Potency,[3],inactive
same,Potency,[4],14.2 µM (active)
CC(C)(C)OC(=O)NCCOCCOCCOCCn1ncc2c1CCCC2NC(=O)c1ccccn1 (stereo unspecified),Potency,[1],inactive
same,Potency,[2],inactive
same,Potency,[3],inactive
COc1ccc(OCc2cc(C3Nc4ccccc4C(=O)N3Cc3ccccc3)ccc2OC)cc1 (stereo unspecified),Potency,[1],5.65 µM (active)
same,Potency,[2],inactive
same,Potency,[3],inactive
COc1ccc(C2Nc3ccccc3C(=O)N2Cc2ccccc2Cl)cc1COc1ccc(NC(C)=O)cc1 (stereo unspecified),Potency,[1],8.96 µM (active)
same,Potency,[2],inactive
same,Potency,[3],inactive
COc1cccc(CN2C(=O)c3ccccc3NC2c2ccc(OC)c(COc3ccc(NC(C)=O)cc3)c2)c1 (stereo unspecified),Potency,[1],3.55 µM (active)
same,Potency,[2],inactive
same,Potency,[3],inactive
COc1cccc(CNc2ccc(S(=O)(=O)Nc3ccc(C)nc3)cc2)c1O,Potency,[1],inactive
same,Potency,[2],inactive
same,Potency,[3],inactive
same,Potency,[4],inactive
COc1ccc(C2Nc3ccccc3C(=O)N2Cc2ccccc2OC)cc1COc1ccc(NC(C)=O)cc1 (stereo unspecified),Potency,[1],2.25 µM (active)
same,Potency,[2],inactive
same,Potency,[3],inactive
same,Potency,[4],22.5 µM (active)
COc1ccc(C2c3c(ncn(CCN4CCOCC4)c3=N)Oc3ccc4ccccc4c32)cc1OC (stereo unspecified),Potency,[1],inactive
same,Potency,[2],inactive
same,Potency,[3],inactive
O=C(c1cccs1)c1nonc1C(=O)c1cccs1,Potency,[1],inactive
same,Potency,[2],inactive
same,Potency,[3],inactive
OCc1ccc(-c2ccc3ncnc(NCCc4cnc[nH]4)c3c2)o1,Potency,[1],inactive
same,Potency,[2],inactive
same,Potency,[3],inactive
same,Potency,[4],10.1 µM (active)
N[C@@H](Cc1ccc(OS(=O)(=O)c2cccnc2)cc1)C(=O)N1CCN(c2ccccc2)CC1,Potency,[1],5.65 µM (active)
same,Potency,[2],inactive
same,Potency,[3],inactive
same,Potency,[4],10.1 µM (active)
Cc1ccc(-n2c(C)cc(-c3nnc4n3CCCCC4)c2C)cc1,Potency,[1],inactive
same,Potency,[2],inactive
same,Potency,[3],inactive
same,Potency,[4],20.1 µM (active)
same,viability,[5],104%
same,Potency,[6],23.5 µM (active)
same,Potency,[7],inactive
same,Potency,[8],inactive
same,Potency,[9],inactive
COc1ccc(S(=O)(=O)N2CCN(S(=O)(=O)c3ccc4c(c3)OCCO4)CC2)cc1,Potency,[1],inactive
same,Potency,[2],inactive
same,Potency,[3],inactive
COc1cc(/C=C2\C(=O)Nc3ccccc32)ccc1O,Potency,[1],inactive
same,Potency,[2],inactive
same,Potency,[3],inactive
O=C(O)c1ccc(O)c2ncc(-c3ccc(C(=O)N4CCNCC4)cc3)cc12,Potency,[1],inactive
same,Potency,[2],inactive
same,Potency,[3],inactive
same,Potency,[4],inactive
Cc1ccc2nc3sc(C(=O)Nc4ccncc4)cc3cc2c1,Potency,[1],11.3 µM (active)
same,Potency,[2],inactive
same,Potency,[3],inactive
same,Potency,[4],14.2 µM (active)
COc1cccc(S(=O)(=O)N2CCC3(CC2)CC(CC(=O)NC2CC2)CCO3)c1 (stereo unspecified),Potency,[1],inactive
same,Potency,[10],inactive
N#Cc1ccc(CNc2nc(-c3ccccc3C(F)(F)F)nc3ccccc23)cc1,Potency,[1],17.9 µM (active)
same,Potency,[2],inactive
same,Potency,[3],inactive
same,Potency,[4],14.2 µM (active)
NC(=O)C1CCN(c2nc(-c3ccccc3N)cs2)CC1,Potency,[1],7.12 µM (active)
same,Potency,[2],inactive
same,Potency,[3],inactive
same,Potency,[4],12.7 µM (active)
COc1ccc(C2Nc3ccccc3C(=O)N2Cc2ccccc2)cc1COc1ccc(NC(C)=O)cc1 (stereo unspecified),Potency,[1],3.18 µM (active)
same,Potency,[2],inactive
same,Potency,[3],inactive
CN(C)c1cccc(-c2cnc(N3CCC(c4ncc[nH]4)CC3)s2)c1,Potency,[1],10.1 µM (active)
same,Potency,[10],4 µM (active)
same,Potency,[11],inactive
same,Potency,[3],inactive
same,Potency,[4],0.201 µM (active)
CN1CCN(c2ccc(NC(=O)CN(C)Cc3c(O)ccc4ccccc34)cc2)CC1,Potency,[1],7.12 µM (active)
same,Potency,[10],22.5 µM (active)
same,Potency,[11],7.12 µM (active)
same,Potency,[3],inactive
same,Potency,[4],5.04 µM (active)
CCOC(=O)C1CCN(C(=O)C(C)(C)NC(=O)Nc2ccc(N(C)C)cc2)CC1,Potency,[1],inactive
same,Potency,[10],14.2 µM (active)
same,Potency,[11],12.7 µM (active)
COc1ccc(C2=Nn3c(nnc3-c3ccccc3OC)SC2)cc1OC1CCCC1,Potency,[1],15.8 µM (active)
same,Potency,[10],22.4 µM (active)
same,Potency,[11],6.34 µM (active)
same,Potency,[3],inactive
CC(=O)Nc1sc2c(c1-c1csc3ccccc13)CCNC2,Potency,[1],inactive
same,Potency,[10],inactive
same,Potency,[11],15.9 µM (active)
same,Potency,[3],inactive
CC(C)CCN(C)Cc1ccc(-c2ccccc2)cc1,Potency,[1],25.1 µM (active)
same,Potency,[10],4.19 µM (active)
same,Potency,[11],inactive
CC(=O)c1ccc(N2CCN(C(=O)CCS(=O)(=O)c3ccc4c(c3)oc(=O)n4C)CC2)cc1,Potency,[1],inactive
same,Potency,[10],16.2 µM (active)
COc1cccc(CNC(=O)c2ccc3c(c2)sc2nc(-c4ccccc4)cn23)c1OC,Potency,[1],inactive
same,Potency,[10],inactive
same,Potency,[11],inactive
Cc1ccc(S(=O)(=O)Nc2cnccc2C(=O)Nc2nc(C(=O)O)cs2)cc1,Potency,[1],inactive
same,Potency,[10],20.1 µM (active)
same,Potency,[11],inactive
same,Potency,[3],inactive
